Screening data from PubChem.
MITF TRPM1 HTS: MITF TRPM1 promoter activation in melanoma cells; 300,000 tested, 0.75% active; activation, % at 12.5 µM; SK-MEL-5 TRPM1-promoter luciferase, 24 h; % of positive control, neutral wells = 0;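 active = mean activation of at least 80% with every replicate also reaching 80%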;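 also: 0% = neutral control wells and 100% = parthenolide positive control wells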
esBAF inh: blocks esBAF chromatin remodeling in mouse ES cells. Bmi1-luciferase knock-in reporter, 24 h; 100% = twice the neutral-well signal. reporter increase, % at 12.5 µM. 350,000 tested, 2% active; in the data active = activation above about 40%;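 also: 0% = median of the plate's neutral control wells and 100% = double that signal; a rise in the Bmi1 reporter signal indicates esBAF inhibition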
MLL AF4-AF9 inh: blocks AF4 peptide binding to human AF9; P42568; AlphaScreen, biotin-AF4 peptide binding to FLAG-AF9; inhibition, % at 10 µM; 350,000 tested, 0.47% active; AID 651704;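 active = every replicate reaching a set inhibition limit, whatever the replicate mean, cut at about 25% in these data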;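 also: 0% = plate neutral control median and 100% = total signal loss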
SMARCA2 act: increases SMARCA2 function in MMTV reporter cells | AID 652017 | MG213 cells, MMTV-luciferase reporter, dexamethasone, overnight | activation, % at 9.1 µM | 370,000 tested, 1% active; in the data active = activation above about 7.8%;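 also: 0% = vehicle wells and 100% = reference activator wells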
FGF22 binding-1: binders of recombinant human FGF22 by thermal shift | activity (Tm shift, normalised), % at 9.99 µM | AID 651658 | SYPRO orange fluorescence; percent of sucrose octasulfate shift, DMSO zero | 340,000 tested, 1.5% active | Q9HCT0;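 active = mean Tm shift, scaled 0 neutral to 100 positive control, at about 1.3% or above, every replicate too, limit read from the data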
Target sequence (Q9HCT0 whole entry, looked up): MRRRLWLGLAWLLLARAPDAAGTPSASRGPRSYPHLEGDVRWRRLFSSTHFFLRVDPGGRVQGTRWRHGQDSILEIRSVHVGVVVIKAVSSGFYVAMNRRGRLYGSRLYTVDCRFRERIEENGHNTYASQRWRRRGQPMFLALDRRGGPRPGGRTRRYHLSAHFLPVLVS
Wnt act: activates Wnt/beta-catenin signaling in a reporter cell assay; activator, plate reader; activation, % at 9.35 µM; 300,000 tested, 1.2% active; AID 743398; in the data active = activation above about 30%, passing the limit was not always enough;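 also: 0% = neutral control wells and 100% = positive control wells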
FGF22 binding-2: FGF22 (human) binding in thermal shift; thermal shift activity, °C (ΔTm) at 38 µM; 1,000 tested, 2% active; recombinant FGF22 thermal shift, SYPRO orange fluorescence; shares compounds with FGF22 binding-1; AID 720646;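 active = fitted rise in melting shift crosses a set limit at or below the top valid dose tested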
TSA no protein: counter-screen for FGF22 binders: compound-only thermal shift, no protein | AC50, µM (doses to about 38 µM) | 1,000 tested, 2% active | shares compounds with FGF22 binding-1 | compound-only SYPRO orange thermal shift counter-screen | AID 743019;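 active = rising signal whose fitted curve reaches the 0.54 level within the top valid dose, showing a melting point, actives reach about 13 µM in these data; inactive = the rest, including activity in the opposite direction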; also: value is where the raw curve crosses a fixed level and not half-maximal
Active calls of the source: *; i = inactive; . = no result shown; [ ] = dose if it differs, or a comment. The list is not random: actives were taken first. Their share in the collection is about 4.3%.

SMILES	MITF TRPM1 HTS	esBAF inh	MLL AF4-AF9 inh	SMARCA2 act	FGF22 binding-1	Wnt act	FGF22 binding-2	TSA no protein
Cc1ccc(Cl)cc1NS(=O)(=O)c1ccc2c(c1)NC(=O)C(C)C(=O)N2 (stereo not drawn)	.	6.7	-3.2	-3.5	1.9*	1.9	0.068	i
O=C(Nc1nc(=O)n(C(=O)C2CC2)s1)c1ccccc1	-2.6	-8.6	-35.4	1.8	2.2*	-0.9	-0.028	i
O=C(NCC[C@@H]1CC[C@H](NC(=O)c2cnccn2)[C@@H](CO)O1)Nc1ccc(Cl)cc1	.	16.4	13.1	.	0.1	.	.	.
C[C@@H]1CN([C@H](C)CO)C(=O)c2cc(/C=C/c3ccccc3)cnc2O[C@H]1CN(C)C(=O)Nc1ccccc1F	.	5.1	9.6	.	-0.1	.	.	.
Nc1[nH]c(C(=O)c2ccccc2)c(-c2ccccn2)c1C(=O)c1c[nH]c2ccc(F)cc12	.	.	.	-1.1	-0.1	3.0	.	.
C[C@@H]1CN([C@@H](C)CO)C(=O)c2cccc(NS(=O)(=O)c3ccc(F)cc3)c2O[C@@H]1CN(C)S(=O)(=O)c1ccc(Cl)cc1	.	-2.7	0.2	.	-0.3	.	.	.
CC(C)c1cn(CC[C@H]2CC[C@H](NS(=O)(=O)c3ccc(F)cc3)[C@@H](CO)O2)nn1	.	1.3	-1.7	.	-0.1	.	.	.
C[C@H]1CN([C@@H](C)CO)C(=O)c2cccc(NC(=O)Nc3cccc4ccccc34)c2O[C@H]1CN(C)Cc1ccc(Oc2ccccc2)cc1	.	0.3	1.2	.	-0.1	.	.	.
COc1cccc(NC(=O)N2C[C@H](O)COC[C@@H]3O[C@@H](CC(=O)NC4CCC4)CC[C@H]32)c1	.	0.9	-9.3	.	1.4*	.	-0.12	i
Cn1cnc(S(=O)(=O)N2C[C@H](O)COC[C@@H]3O[C@@H](CC(=O)NCc4ccc(F)cc4)CC[C@H]32)c1	.	0.1	-2.1	.	3.0*	.	0.114[42 µM]	i
CC1(C(=O)NS(=O)(=O)Cc2cccc(Cl)c2)CCN1C(=O)C1(c2ccc(Cl)cc2)CCC1 (stereo not drawn)	.	4.6	-0.6	-4.8	1.5*	-5.2	.	i
O=C(c1ccccc1F)N1CC(=O)N2[C@@H](CO)[C@H](c3ccc(-c4ccc(F)cc4)cc3)[C@@H]2C1	.	.	-4.2	.	1.8*	.	0.142[42 µM]	i
O=C(Cc1cccnc1)N[C@@H]1CC[C@@H](CCn2cc(-c3ccccc3F)nn2)O[C@@H]1CO	.	-1.1	1.1	.	1.3*	.	-0.118	i
C/C=C/c1ccc2c(c1)O[C@@H](CN(C)S(=O)(=O)c1ccc(C)cc1)[C@@H](C)CN([C@@H](C)CO)S2(=O)=O	.	5.4	5.9	.	-0.1	.	.	.
O=C(c1cccc(NC2=NC3CS(=O)(=O)CC3S2)c1)N1CCN(c2ncccn2)CC1 (stereo not drawn)	-3.8	-3.8	2.1	-4.1	12.0*	-5.5	-0.247	i
CC(C)NC(=O)Nc1ccc2c(c1)C(=O)N([C@H](C)CO)C[C@H](C)[C@H](CN(C)C(=O)Nc1cccc3ccccc13)O2	.	-3.0	0.7	.	18.6*	.	0.147[42 µM]	i
C[C@H](CO)N1C[C@H](C)[C@@H](CN(C)S(=O)(=O)c2ccc(Cl)cc2)Oc2ccc(NC(=O)Nc3ccc4c(c3)OCO4)cc2CC1=O	.	-2.7	8.4	.	-0.3	.	.	.
N#C/C(=C\c1ccc(OCc2ccccc2)cc1)C(=O)Nc1nc2c(s1)CCN(Cc1ccccc1)C2	20.0	.	.	-0.8	.	.	.	.
O=C(Nc1ccc2c(c1)OCCO2)c1ccc(Cl)c(Cl)c1	62.1	18.1	-0.7	3.2	0.1	6.4	.	.
CC(=O)N[C@H]1CC[C@H](CCNC(=O)Nc2ccc(C(F)(F)F)cc2)O[C@@H]1CO	.	2.2	13.2	.	-0.2	.	.	.
CCOc1ccc(N2C(=O)C(CC(=O)Nc3ccc(F)cc3)N(Cc3ccccn3)C2=S)cc1 (stereo not drawn)	0.6	.	8.9	1.8	1.7*	2.2	-0.354	i
NS(=O)(=O)c1cccc(NC(=O)c2ccc(NS(=O)(=O)c3cccc([N+](=O)[O-])c3)cc2)c1	6.2	8.9	3.2	-3.7	3.1*	-7.5	0.27	i
Cc1ccc(Cl)cc1NC(=O)c1ccc(NC(=O)CCC(=O)O)cc1	8.7	3.4	-4.6	1.2	-0.1	0.8	.	.
